Results on 10 compounds are retold here after PubChem BioAssay.

Active and inactive are the calls of the source. Unless noted, how the calls were made is not given here.

Experiment [1] has as its system Wnt5a (protein binding on small-molecule microarray). The experiment is described as follows: Wnt5a binders on small-molecule microarray, primary screen, biophysical, 635/667 nm fluorescence (AID 1142).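 Further: fluorescence read at 667 nm with signal to noise per printed feature.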 The following applies: 635 nm fluorescence, higher = more signal.
Experiment [2] is described as follows: cell viability in Huh7 cells, primary screen, cytotoxicity control for HCV replication inhibitor project, CellTiter-Glo luminescence, basal, 48 h (AID 1143).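 Further: Huh7 hepatoma cells carrying a hepatitis C replication reporter with no stimulus; test concentration not given here.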 The following applies: Huh7 HCV replicon, higher = more signal, called active from +8 up or from −8 down. In general terms: Cellular ATP, detected with luciferase, serves as a proxy for viable cell number.

Experiment [3] can be described thus: P. aeruginosa biofilm formation inhibitors, primary screen, PAO1 strain, BacTiter-Glo luminescence, LB-PBS (AID 1144). The following applies: 12 h, higher = more signal.
Experiment [4] is described as follows: CREB reporter modulators without forskolin, primary screen, cell-based, PC12, CRE-LacZ reporter, unstimulated (AID 1145). The following applies: no forskolin, luminescence, 4.5 h, higher = more signal, called active from +8 up or from −8 down.
Experiment [5] in a line: CREB reporter modulators under forskolin, primary screen, cell-based, PC12, CRE-LacZ reporter, forskolin-stimulated (AID 1146).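 Further: PC12 cells with 6xCRE LacZ reporter stimulated by forskolin 10 µM; beta-galactosidase reporter signal reflecting CREB driven transcription.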 The following applies: luminescence, 4.5 h, higher = more signal, called active from +8 up or from −8 down.
Experiment [6] has as its target Streptavidin (Streptomyces avidinii) (UniProt P22629). The experiment is described as follows: streptavidin binders on small-molecule microarray, primary screen, artefact control for SMM compound annotation, biophysical, 635/667 nm fluorescence (AID 1147).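 Further: signal reflects streptavidin binding to arrayed compounds as a control protein.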 The following applies: streptavidin binding, higher = more signal.
Experiment [7] is described as follows: small-molecule binders of probe aInhba, primary screen, biochemical, small-molecule microarray, 635/667 nm fluorescence (AID 1148).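 Further: score merges 667nm spot fluorescence with signal-to-noise for antibody binding to printed compounds.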 The following applies: higher = more signal.
Experiment [8] addresses Torsin-1A (Homo sapiens) (UniProt O14656). The experiment is described as follows: torsin A binders from cell lysate, primary screen, small-molecule microarray, wild-type, 635/667 nm (AID 1149). The following applies: COS7 hTOR1A-WT lysate, 635 nm fluorescence, higher = more signal.
For experiment [9] the target is unchanged. The experiment is described as follows: small-molecule binders of mutant TOR1A in lysate, primary screen, cell lysate, small-molecule microarray, COS7 lysate, 635/667 nm fluorescence (AID 1150).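 Further: score pools 667 nm emission and signal to noise measuring lysate protein binding.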 The following applies: COS7 hTOR1A mutant lysate, 635 nm fluorescence, higher = more signal.
In experiment [10] the test system is Sonic hedgehog protein (Shh). Kind of experiment: small-molecule binders of Shh protein, primary screen, biochemical, small-molecule microarray, 635/667 nm fluorescence (AID 1151).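 Further: Shh protein binding to compounds spotted on small-molecule microarray slides; score combines spot fluorescence intensity with signal-to-noise across triplicate slides.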 The following applies: small-molecule microarray binding, 635 nm fluorescence; higher = more signal.

Chain of Torsin-1A (Homo sapiens) (O14656 whole entry, looked up): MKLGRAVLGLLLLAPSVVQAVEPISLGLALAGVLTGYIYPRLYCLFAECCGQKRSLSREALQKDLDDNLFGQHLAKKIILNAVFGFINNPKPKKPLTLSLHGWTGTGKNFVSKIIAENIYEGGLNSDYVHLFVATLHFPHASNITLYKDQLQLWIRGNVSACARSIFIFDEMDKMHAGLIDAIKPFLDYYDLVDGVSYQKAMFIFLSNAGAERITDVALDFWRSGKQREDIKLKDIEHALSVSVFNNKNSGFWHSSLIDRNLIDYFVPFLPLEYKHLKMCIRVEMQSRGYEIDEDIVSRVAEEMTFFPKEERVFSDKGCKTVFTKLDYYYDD
Chain of Streptavidin (Streptomyces avidinii) (P22629 whole entry, looked up): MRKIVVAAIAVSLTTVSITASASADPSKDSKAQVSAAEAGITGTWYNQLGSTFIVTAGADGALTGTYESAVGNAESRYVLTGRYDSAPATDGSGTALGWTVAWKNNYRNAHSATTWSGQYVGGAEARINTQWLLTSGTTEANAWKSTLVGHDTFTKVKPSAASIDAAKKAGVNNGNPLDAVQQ

Turning to `C=C(CCCC)/C(=C/C[C@H](OC(=O)c1ccncc1)c1cccc(OCCO)c1)c1cnc2ccccc2c1`, the composite z-score was found to be 0.24 in experiment [1]; 0.905 in experiment [6]; 0.0155 in [7]; 0.947 in the experiment with Torsin-1A (Homo sapiens) [8]; 0.706 with Torsin-1A (Homo sapiens) [9]; 1.78 in [10]. Besides, the z-score in [2] is -1.58 (inactive); in [3], 0.124 (inactive); in [4], 2.6 (inactive); in experiment [5], 0.256 (inactive).

Turning to `C=CC[C@@]12N=C(c3ccc(OCCCO)cc3)O[C@@H]1c1ccccc1N(CCC)C2=O`, the composite z-score in experiment [1] is 0.318; in [6], -0.0328; in experiment [7] it was -0.0185; in the experiment with Torsin-1A (Homo sapiens) [8], -0.1; with Torsin-1A (Homo sapiens) [9], 0.204; in [10] it was 1.84. Besides, the z-score in [2] was -4.06 (inactive); in [3], -1.29 (inactive); in experiment [4] it was 0.69 (inactive); in [5], -0.707 (inactive).

On to `CC(C)C(=C=CC[C@H](O)c1ccccc1OCCO)C[C@H](O)COCc1ccccc1`, for which the composite z-score in experiment [1] was -0.042; in [6], -0.266; in experiment [7] it was -0.101; in the experiment with Torsin-1A (Homo sapiens) [8], -0.0509; with Torsin-1A (Homo sapiens) [9], 1.12; in [10] it was 0.0553. In addition, the z-score is -2.03 (inactive) in experiment [2], 0.297 (inactive) in [3], 16 (active) in experiment [4] and -0.0014 (inactive) in experiment [5].

Turning to `CC(=O)c1ccc(C(O)C2C=CC3C(=O)N(c4ccccc4)C(=O)C3N2Nc2ccc(C(C)C)cc2)cc1` (stereo not given), the composite z-score in [1] was 0.0129; in [6] it was 1.43; in [7] it was 0.361; with Torsin-1A (Homo sapiens) [8], -0.127; with Torsin-1A (Homo sapiens) [9], 0.135; in [10], 0.295. The z-score in experiment [2] is -1.16 (inactive); in [3], -0.853 (inactive); in [4] it was 1.4 (inactive); in experiment [5], -0.17 (inactive).

With `CC(C)(C)N1CC=CC23O[C@@H]4C=CCCOC(=O)C4[C@H]2C(=O)N(CCCCCCO)[C@@H]3C1=O` (stereo not given in full), the composite z-score in experiment [1] was -0.515; in [6], -0.703; in [7], -0.0933; with Torsin-1A (Homo sapiens) [8] it was -1.15; with Torsin-1A (Homo sapiens) [9] it was -1.29; in experiment [10], 0.833. Besides, the z-score in [2] was 0.451 (inactive); in [3], 0.595 (inactive); in [4], -0.0899 (inactive); in experiment [5], -0.254 (inactive).

For the compound `CC(C)N1C(=O)c2ccccc2[C@@H](C(=O)NCC(F)(F)F)[C@@H]1c1ccc(CO)cc1`, the composite z-score is -0.167 in [1]; -0.268 in experiment [6]; -0.152 in experiment [7]; -0.0705 in the experiment with Torsin-1A (Homo sapiens) [8]; -1.02 with Torsin-1A (Homo sapiens) [9]; 0.119 in [10]. The z-score in experiment [2] is 0.837 (inactive); in experiment [3], 1.03 (inactive); in [4], 0.145 (inactive); in experiment [5], 0.557 (inactive).

Consider `COc1cc(C(O)C2C=CC3C(=O)N(c4ccccc4)C(=O)C3N2Nc2ccccc2F)cc(OC)c1OC` (stereo not given), for which the composite z-score came out at 0.36 in experiment [1]; 0.135 in experiment [6]; 0.177 in [7]; 0.0422 with Torsin-1A (Homo sapiens) [8]; 0.8 with Torsin-1A (Homo sapiens) [9]; 0.429 in experiment [10]. Moreover, the z-score in experiment [2] is -1.73 (inactive); in [3] it was 0.0706 (inactive); in experiment [4] it was 1.61 (inactive); in experiment [5], 1.05 (inactive).

Turning to `COCCOC(=O)N1C(=O)[C@@]2(c3cc(C#CCC(C(=O)OC)C(=O)OC)ccc31)[C@H](C(=O)Nc1nc3ccccc3s1)[C@H]1C(=O)O[C@H](c3ccccc3)[C@H](c3ccccc3)N1[C@@H]2c1ccc(OCCO)cc1`, the composite z-score in experiment [1] was 0.555; in experiment [6] it was 0.532; in [7] it was 0.79; with Torsin-1A (Homo sapiens) [8] it was 1.07; with Torsin-1A (Homo sapiens) [9], 0.596; in [10], 2.23. The z-score is -0.835 (inactive) in experiment [2], -0.00208 (inactive) in [3], 1.71 (inactive) in experiment [4] and 0.323 (inactive) in experiment [5].

On to `O=C1O[C@@H](c2ccccc2)[C@@H](c2ccccc2)N2[C@@H](c3ccc(OCCO)cc3)[C@]3(C(=O)Nc4ccc(C#CCCO)cc43)[C@@H](C(=O)O)[C@H]12`, for which the composite z-score in experiment [1] amounted to 0.529; in [6] it was 1.84; in [7] it was 1.34; with Torsin-1A (Homo sapiens) [8], 0.892; with Torsin-1A (Homo sapiens) [9], 0.203; in experiment [10], 0.688. In addition, the z-score in experiment [2] was -0.579 (inactive); in experiment [3], -0.155 (inactive); in [4] it was -0.761 (inactive); in [5], -0.0408 (inactive).

`C=C(CCCC)C(=O)CC[C@H](OC(=O)c1ccccc1-c1ccccc1C(=O)O)c1ccc(OCCO)cc1`: the composite z-score is 0.475 in experiment [1]; -0.092 in experiment [6]; 0.0614 in [7]; 0.374 in the experiment with Torsin-1A (Homo sapiens) [8]; 0.204 in the experiment with Torsin-1A (Homo sapiens) [9]; 1.91 in [10]. Besides, the z-score in experiment [2] was -1.19 (inactive); in [3], -1.5 (inactive); in experiment [4], -0.35 (inactive); in [5], 2.12 (inactive).
